The labels stand for the following.
B1: ENSMUSG00000090935.767|Synj2bp (ssRNA)
RNA: GGGAGUUCUACAGUCCGACGAUCGCUUCGAUAUCCGCAUGCUAAUUUUAAAAAUCAGUUUACUUUCAUCUUUUCUCUUUAGGCUUUCAAUAAAGACCAGAAGGACUGAUAGACAGCUAGAGAGGAUCGUGUAGGCAUCCAGAUUAGAAUGGAAGAAUCCAUUGAACAAUCUGAGAAAACUAAUCAGGUGUUGUUUUAAUCACAUUAGUUUUAAGUUAGAUACAUGCUCUUUGUAGUAUUUUGGGUUUUAUUGUGCAAAUAAGCAAUUAAAAUAUAUUUAGAAGCCAAGUAUAAUGGUACAUGUCUCUUGCGGUCGCACUAGUGUGGAAUUCUCGGGUGUCAAGG
B2: ENSMUSG00000058297.25|Spock2 (ssRNA)
RNA: GGGAGUUCUACAGUCCGACGAUCGCUUCGAUAUCCGCAUGCUAAAGACAGGCCAGAAGAGACCUGGACAACAGCAGGCAACUUAGCAAAUGGAUCCGGAAGUCAGUGCGGAGGACCCUGGCUCCAGUGGGGGAGGACUGGGGAGUGUGGCUUGUGUGUAUGUGUGAUAUGAGAUGUGUGUGUAUGAUGUGAGAUGUGAGUGUGUGAUGUGAGAUGUGUGUAUGUGAGAUGUGUGUGUGUGUGUGUGUGUGUGUGAUGUGAGUCACCCAAAGGUCCCUAUGUUAUUGAUUUUCAAAUGCACACUCUCUUGCGGUCGCACUAGUGUGGAAUUCUCGGGUGUCAAGG
B3: ENSMUSG00000058297.26|Spock2|95:99;103:116;125:136;150:156;165:174;180:205 (ssRNA)
RNA: GGGAGUUCUACAGUCCGACGAUCGCUUCGAUAUCCGCAUGCUAGGCCAGAAGAGACCUGGACAACAGCAGGCAACUUAGCAAAUGGAUCCGGAAGUCAGUGCGGAGGACCCUGGCUCCAGUGGGGGAGGACUGGGGACACACGCUACACACAUACACACAUAUGAGAACACACACAUACAUGUGAGAUGUGACACACACAUGUGAGAACACACAUACUGAGAACACACACACACACACACACACACACAUGUGAGUCACCCAAAGGUCCCUAUGUUAUUGAUUUUCAAAUGCACACUUUCACACUCUUGCGGUCGCACUAGUGUGGAAUUCUCGGGUGUCAAGG
B4: ENSMUSG00000058297.23|Spock2|113:117;121:134;143:154;168:174;183:192;198:223 (ssRNA)
RNA: GGGAGUUCUACAGUCCGACGAUCGCUUCGAUAUCCGCAUGCUACCGACGGCCAGAAAGACAGGCCAGAAGAGACCUGGACAACAGCAGGCAACUUAGCAAAUGGAUCCGGAAGUCAGUGCGGAGGACCCUGGCUCCAGUGGGGGAGGACUGGGGACACACGCUACACACAUACACACAUAUGAGAACACACACAUACAUGUGAGAUGUGACACACACAUGUGAGAACACACAUACUGAGAACACACACACACACACACACACACACAUGUGAGUCACCCAAAGGUCCCUAUGUUAUUGAUUUUCUCUUGCGGUCGCACUAGUGUGGAAUUCUCGGGUGUCAAGG
B5: ENSMUSG00000058297.23|Spock2 (ssRNA)
RNA: GGGAGUUCUACAGUCCGACGAUCGCUUCGAUAUCCGCAUGCUACCGACGGCCAGAAAGACAGGCCAGAAGAGACCUGGACAACAGCAGGCAACUUAGCAAAUGGAUCCGGAAGUCAGUGCGGAGGACCCUGGCUCCAGUGGGGGAGGACUGGGGAGUGUGGCUUGUGUGUAUGUGUGAUAUGAGAUGUGUGUGUAUGAUGUGAGAUGUGAGUGUGUGAUGUGAGAUGUGUGUAUGUGAGAUGUGUGUGUGUGUGUGUGUGUGUGUGAUGUGAGUCACCCAAAGGUCCCUAUGUUAUUGAUUUUCUCUUGCGGUCGCACUAGUGUGGAAUUCUCGGGUGUCAAGG
B6: ENSMUSG00000058297.26|Spock2 (ssRNA)
RNA: GGGAGUUCUACAGUCCGACGAUCGCUUCGAUAUCCGCAUGCUAGGCCAGAAGAGACCUGGACAACAGCAGGCAACUUAGCAAAUGGAUCCGGAAGUCAGUGCGGAGGACCCUGGCUCCAGUGGGGGAGGACUGGGGAGUGUGGCUUGUGUGUAUGUGUGAUAUGAGAUGUGUGUGUAUGAUGUGAGAUGUGAGUGUGUGAUGUGAGAUGUGUGUAUGUGAGAUGUGUGUGUGUGUGUGUGUGUGUGUGAUGUGAGUCACCCAAAGGUCCCUAUGUUAUUGAUUUUCAAAUGCACACUUUCACACUCUUGCGGUCGCACUAGUGUGGAAUUCUCGGGUGUCAAGG
B7: ENSMUSG00000058297.24|Spock2 (ssRNA)
RNA: GGGAGUUCUACAGUCCGACGAUCGCUUCGAUAUCCGCAUGCUAGCCAGAAAGACAGGCCAGAAGAGACCUGGACAACAGCAGGCAACUUAGCAAAUGGAUCCGGAAGUCAGUGCGGAGGACCCUGGCUCCAGUGGGGGAGGACUGGGGAGUGUGGCUUGUGUGUAUGUGUGAUAUGAGAUGUGUGUGUAUGAUGUGAGAUGUGAGUGUGUGAUGUGAGAUGUGUGUAUGUGAGAUGUGUGUGUGUGUGUGUGUGUGUGUGAUGUGAGUCACCCAAAGGUCCCUAUGUUAUUGAUUUUCAAAUGCUCUUGCGGUCGCACUAGUGUGGAAUUCUCGGGUGUCAAGG
B8: ENSMUSG00000058297.22|Spock2|119:123;127:140;149:160;174:180;189:198;204:229 (ssRNA)
RNA: GGGAGUUCUACAGUCCGACGAUCGCUUCGAUAUCCGCAUGCUAAGGGUGCCGACGGCCAGAAAGACAGGCCAGAAGAGACCUGGACAACAGCAGGCAACUUAGCAAAUGGAUCCGGAAGUCAGUGCGGAGGACCCUGGCUCCAGUGGGGGAGGACUGGGGACACACGCUACACACAUACACACAUAUGAGAACACACACAUACAUGUGAGAUGUGACACACACAUGUGAGAACACACAUACUGAGAACACACACACACACACACACACACACAUGUGAGUCACCCAAAGGUCCCUAUGUUAUUCUCUUGCGGUCGCACUAGUGUGGAAUUCUCGGGUGUCAAGG
B9: ENSMUSG00000061578.90|Ksr2|236:240 (ssRNA)
RNA: GGGAGUUCUACAGUCCGACGAUCGCUUCGAUAUCCGCAUGCUAUCUGAUUUUAGAGGUCCCAUUCCAAGAUGGAAGUCACCGGUUGCCGCUGAGCACACAAUUCUGAAGGACAGUAGGCAGUCCUGCAGGUCUUUUUUAGCACAGGGCCUCUCUGGGGACCAGUCCCUGGCCUUCACCCUUCUCCCAUUUUGUAAGAACACUGUUCUAACUCACCUCAUGCCCACGCUACCCUGGGCAACUGGAGAACACCAUAGCGUUUCAGCUGAUGUGACAUUUGCACACACCUUUACCAGUUCACCAUCCUCUUGCGGUCGCACUAGUGUGGAAUUCUCGGGUGUCAAGG
B10: ENSMUSG00000090935.515|Synj2bp (ssRNA)
RNA: GGGAGUUCUACAGUCCGACGAUCGCUUCGAUAUCCGCAUGCUAUGGAGGCCCAGUGUCUGCUACCCUUCUUGUAUCUGAUGGCAUGGGUAACAGCUCUGCCAUGGGCCUGCUUACUUCUAGUAUUCACCUCAGGGCUUGGAAAUUGGUUUUGAAAGGCUUUUAGACAUAGAAAGUAAAACUAAUGGCAAGGAGGAUAAAACACUGUUGUGUGUUGUAUUGUUGAUCUAAAUAAAAAAUAUCAUUGGUAGAAGUUUUACUUUGGUUGAUAAGGAUUCUGAUAACAUUUGGGUCUCCUUAGGAAACUCUUGCGGUCGCACUAGUGUGGAAUUCUCGGGUGUCAAGG
B11: ENSMUSG00000031028.314|Tub|85:89 (ssRNA)
RNA: GGGAGUUCUACAGUCCGACGAUCGCUUCGAUAUCCGCAUGCUAUUUCUAGAGGGCAGUAGGACUUCCAUGCUGGGGCUGGCCUAUCUCCUGAUGAAAGAUUACAGUGCCAUCUCCUUCCCAUAGUUCACACACUGCCCUCCCUCCCUGACUUUAUAGGGAGAAAUCUCCUGACAUUAGAGGUGAUAGAAACCAGAGCUUUAGUCUAGUCAGGCUGUUUCUCUGGGUUGACAAGUUUAAGGUUGAACAGGCUGAUUUCUGGAAUCUCAUGAGUGGAGGGGACCCUGGUGGUUAAGAGCGGAACUCUCUUGCGGUCGCACUAGUGUGGAAUUCUCGGGUGUCAAGG

The values that follow come from publication PMC12864922, “TDP-43 directly inhibits mRNA accumulation in neurites through modulation of mRNA stability”.

The full ranking holds about 9,900 sequences; the median of “r (bound/input frequency ratio)” is about 0.7, and the highest 2% start at about 6.5. For the sample, the highest values were picked, then their nearest neighbours and some sequences at random.

Chain of TDP-43 (Q13148 whole entry): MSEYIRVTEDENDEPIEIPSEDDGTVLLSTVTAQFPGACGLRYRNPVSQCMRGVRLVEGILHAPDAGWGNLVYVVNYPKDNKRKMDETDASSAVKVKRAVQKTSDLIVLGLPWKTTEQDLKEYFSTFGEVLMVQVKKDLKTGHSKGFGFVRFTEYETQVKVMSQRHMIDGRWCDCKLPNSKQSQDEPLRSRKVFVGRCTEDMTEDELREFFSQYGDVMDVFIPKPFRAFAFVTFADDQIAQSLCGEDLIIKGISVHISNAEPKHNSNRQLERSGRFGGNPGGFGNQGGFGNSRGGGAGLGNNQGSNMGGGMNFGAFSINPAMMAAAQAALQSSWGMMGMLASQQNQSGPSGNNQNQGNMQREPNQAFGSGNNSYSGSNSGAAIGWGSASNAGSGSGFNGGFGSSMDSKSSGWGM

The test deals with TDP-43 (Homo sapiens, UniProt Q13148 1-414). Put plainly: RNA Bind-n-Seq with designed 260-mer pool; 25 mM Tris-HCl, 150 mM KCl, 3 mM MgCl2, BSA (printed 500 mg/mL), 20 units/mL SUPERase IN; pH not stated; 500 nM RNA pool, 1 h, 4 C; TDP-43 5, 50, 500 nM; high values mean tight binding. Particulars: protein: recombinant; tags: SBP (GST cleaved off with PreScission; pGEX-GST-SBP). Put shortly:
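Recombinant SBP-tagged TDP-43 at 5, 50 or 500 nM was captured on streptavidin beads, then incubated 1 h at 4 °C with 500 nM of an in vitro-transcribed 260-nt 3′ UTR oligo pool in 25 mM Tris-HCl, 150 mM KCl, 3 mM MgCl2, BSA and SUPERase IN. Bound RNA was washed, eluted with biotin, reverse transcribed, PCR-amplified and sequenced. Binding is R, each oligo's mapped-read-normalized abundance in the bound sample divided by its abundance in input. Duplicates used two independent protein batches.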
Turning to B1, the binding signal was 0.0267 R (bound/input frequency ratio).

Turning to B2, the binding signal is 6.77 R (bound/input frequency ratio).

Turning to B3, the binding signal was 3.09 R (bound/input frequency ratio).

Take B4: the binding signal is 4.42 R (bound/input frequency ratio).

For the molecule B5, the binding signal was 6.74 R (bound/input frequency ratio).

In the case of B6, the binding signal is 6.34 R (bound/input frequency ratio).

As to B7, the binding signal was 9.99 R (bound/input frequency ratio).

Turning to B8, the binding signal was 2.11 R (bound/input frequency ratio).

Turning to B9, the binding signal was 0.502 R (bound/input frequency ratio).

Regarding B10, the binding signal was 0.412 R (bound/input frequency ratio).

Consider B11, for which the binding signal was 1.56 R (bound/input frequency ratio).
